Here are results for 40 molecules from PubChem BioAssay (NCI).

About 83,000 compounds went through this panel and 20% of them were active in at least one assay; those are over-represented in the sample as a whole.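 Percent growth is the endpoint: 0 to 100 indicates growth inhibition (40 means 60% inhibition), 0 means no net growth, and negative values indicate cell death.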 The source made the active and inactive calls.

The assay relates to OVCAR-3 ovarian. The assay can be described thus: NCI-60 one-dose screen, 48 h (100 = growth as untreated, 0 = no growth, -100 = all killed). As to conditions: 10 µM unless noted. As to the method: Growth inhibition of the OVCAR-3 human tumor cell line is measured as a screen for anti-cancer activity. Cells are grown in 96 well plates and exposed to the test compound for 48 hours. Compounds are tested at a single concentration, which is 10^-5 M for most compounds. The reported endpoint is percent growth (GI% or GIPRCNT), where numbers from 0 - 100% represent growth inhibition, and numbers from -100% - 0 represent cell death. For example, a value of 40 represents 60% growth inhibition. A value of 0 means no net growth occurred over the course of the experiment. A value of -40 indicates 40% of cells at the beginning of the experiment died by the end of the experiment. A value of -100 means all cells are dead at the end of the experiment.
NCI-60 Human Tumor Cell Lines Screen was performed using the standard one-dose NCI protocol, which is described in more detail at https://dtp.cancer.gov/discovery_development/nci-60/default.htm.
Compounds with GIPRCNT values below 10 were considered active. Activity score was based on GIPRCNT using the following formula: […]
Score is 0 for GIPRCNT values of 100 or above, 50 for GIPRCNT values of 0, and 100 for GIPRCNT values of -100.
For the molecule `CC(=O)O[C@H]1CC[C@H]2[C@@H]3CC=C4c5nc(-c6ccccc6)sc5CC[C@]4(C)[C@H]3CC[C@]12C`, the growth was 92.9% (inactive). On to `CO[C@H](C(=O)O)[C@@H]1Cc2cc3cc(OC4CC(OC5CC(O)C(O)C(C)O5)C(O)C(C)O4)c(C)c(O)c3c(O)c2C(=O)[C@H]1OC1CC(OC2CC(OC3CC(C)(O)C(O)C(C)O3)C(O)C(C)O2)C(O)C(C)O1` (stereo not given in full), for which the growth was 10% (inactive).

For `CC12CCC3C(CCC4=CC(=O)CCC43CF)C1CCC2=O` (stereo not given), the growth was 119% (inactive).

As for `c1cnc2[nH]cc(-c3csc(-c4cn(CCCCN5CCCCC5)c5ccccc45)n3)c2c1`, the growth is 90.5% (inactive).

For `COc1cccc2c1c(C(=O)c1ccco1)cn2Cc1ccc(F)cc1`, the growth is 108% (inactive). To `N#C[Se]CCN1C(=O)c2ccccc2C1=O` belongs 39.2% (inactive); to `O=C(Nc1ccc([As]=[As]c2ccc(NC(=O)c3ccccc3)cc2)cc1)c1ccccc1` (stereo not given), -94% (active). As for `C[C@@H]1O[C@@H](O[C@H]2C[C@@H](O)[C@]3(CO)C4C(CC[C@]3(O)C2)[C@@]2(O)CC[C@H](C3=CC(=O)OC3)[C@@]2(C)C[C@H]4O)[C@H](O)[C@H](O)[C@H]1O` (stereo not given in full), the growth was -96.2% (active). To `CS(=O)(=O)CCN1CC2CCCC(C2)C1` belongs 110% (inactive). To `Cc1cccc(N2CCN(C(C)C#N)CC2)c1` (stereo not given) belongs 109% (inactive); to `C=CC1=C[C@@H]2[C@@H]3O[C@]4(CC[C@H](O4)[C@@H](C)C[C@@H](O)C3=O)C[C@H](O)C3=NCC[C@@]32CC1`, -30.7% (active); to `CC[C@H](C)[C@H](NC(=O)c1cccn1C)C(=O)N(C)[C@H](C[C@@H](OC(C)=O)c1nc(C(=O)N[C@@H](Cc2ccccc2)C[C@H](C)C(=O)OC)cs1)C(C)C`, -3.92% (active). To `COC(=O)[C@@]1(O)C[C@H]2O[C@]1(C)n1c3ccccc3c3c4c(c5c6ccccc6n2c5c31)C(=O)NC4` belongs -19.2% (active); to `CN1CC(=O)N(O)C1(C)c1cccnc1` (stereo not given), 107% (inactive). Regarding `COc1ccc(/C=C\c2cc(OC)c(OC)c(OC)c2)cc1NC(=O)/C=C/c1cc(OC)c(OC)c(OC)c1`, the growth was 47.7% (inactive). With `CN(C)C(=O)Oc1ccc(Br)cc1`, the growth was 106% (inactive).

For the molecule `C[N+](C)(C)Cc1cc(Cl)ccc1O`, the growth is 109% (inactive). To `Cc1ccc(S(=O)(=O)C(Cl)(Cl)Cl)cc1` belongs 110% (inactive); to `CCOC(=S)S[C@H]1C[C@@H]2[C@H](CC[C@]3(C)C(=O)CC[C@@H]23)[C@@]2(C)CCC(=O)C=C12`, 115% (inactive); to `CC(=O)ONc1ccc([N+](=O)[O-])c(C(F)(F)F)c1`, 104% (inactive). Consider `COC(=O)[C@@H](C)C[C@H](Cc1ccccc1)NC(=O)c1csc([C@@H](C[C@H](C(C)C)N(C)C(=O)C2(NC(=O)[C@H]3CCCCN3C)CCC2)OC(C)=O)n1`, for which the growth was -6.95% (active).

For `O=C1NC(=O)C(=Cc2cn(CCCCCCn3c4ccccc4c(=O)c4ccccc43)c3ccccc23)C(=O)N1`, the growth is 99.2% (inactive).

Take `CC(C)(N)Cc1ccccc1`: the growth is 112% (inactive). As to `CN1C(=O)C23CC4(C56CC78SSC(CO)(C(=O)N7C5Nc5ccccc56)N(C)C8=O)c5ccccc5NC4N2C(=O)C1(CO)SS3` (stereo not given), the growth is -97.8% (active). As for `C[C@@]12CC=C3c4nc(Nc5cccc(O)c5)sc4CC[C@]3(C)[C@H]1CC[C@]1(C)C(=O)CC[C@@H]21`, the growth is -3.79% (active). Consider `COc1cc2c(cc1OCCCCn1c(-c3cccs3)nc3ccccc31)N=C[C@@H]1CCCN1C2=O`, for which the growth is -10.9% (active). To `Cc1c(C)c([N+](=O)[O-])c(C)c(C)c1[N+](=O)[O-]` belongs 118% (inactive); to `COC(=O)N[C@H]1CCc2c(Br)c(OC)c(OC)c(OC)c2-c2ccc(SC)c(=O)cc21`, -40.5% (active). For `COC(=O)[C@H](C[C@H](Cc1ccccc1)NC(=O)c1csc([C@@H](C[C@H](C(C)C)N(C)C(=O)[C@@H](NC(=O)[C@H]2CCCCN2C)C(C)C)OC(C)=O)n1)NC(=O)OCc1ccccc1` the value was -12.2% [8.5 µM] (active); for `Cc1cc(C)c(CBr)c(C)c1`, 113% (inactive); for `COC(=O)C1CCC(NC(=O)c2csc([C@@H](C[C@H](C(C)C)N(C)C(=O)[C@@H](NC(=O)[C@H]3CCCCN3C)C(C)C)OC(C)=O)n2)CC1` (stereo not given in full), -37.6% (active). As to `CCn1cnc2c(Nc3cccc(Cl)c3)nc(N[C@@H]3CCCC[C@@H]3N)nc21`, the growth is 0.926% (active). To `COc1ccc(C/C(C)=C(\c2ccc(OCCN3CCOCC3)cc2)c2ccc(OC(=O)Cc3ccccc3)cc2)cc1` belongs -93.4% (active); to `CC[C@@H]1[C@@H](C)O[C@@](O)([C@@H](C)[C@H](O)[C@H](C)[C@H]2OC(=O)/C=C/C=C/[C@H](C)[C@@H]([C@@H](C)[C@@H](O)[C@H](C)[C@@]3(O)C[C@@H](O[C@H]4C[C@@H](O)[C@H](O)C(C)O4)[C@H](CC)[C@@H](C)O3)OC(=O)/C=C/C=C/[C@@H]2C)C[C@H]1O[C@@H]1C[C@@H](O)[C@H](O)C(C)O1` (stereo not given in full), -98% (active).

`Cc1cc(C)cc(Nc2nc3c(s2)CC[C@@]2(C)C3=CC[C@@H]3[C@@H]2CC[C@]2(C)C(=O)CC[C@@H]32)c1`: the growth was 23.8% (inactive). Regarding `Fc1ccc2c(c1)c(-c1nc(-c3c[nH]c4ncccc34)cs1)cn2CCCCN1CCCCC1`, the growth is -84.3% (active). With `CCOC(=O)CCN(C)C1=Nc2ccc(Cl)cc2C(c2ccccc2)=[N+]([O-])C1`, the growth is 110% (inactive). Regarding `Nc1ccc(OCCNS(=O)(=O)c2cccc(S(=O)(=O)F)c2)c(Cl)c1`, the growth was 110% (inactive). Regarding `Cc1ccc(C(Cc2ccccc2)NCCO)cc1` (stereo not given), the growth was 100% (inactive). In the case of `CC(=O)C(c1c(O)c2ccccc2oc1=O)c1cc(=O)oc2c1ccc1ccccc12` (stereo not given), the growth was 110% (inactive).
